# The campaign covered roughly 350,000 compounds. About 5,500 (1.6%) were called active.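 Rule for the calls: active = significant combined selectivity score with lowered wild-type GFP, culture density cut under 30%, mutant RFP and density less affected; inactive = any of these conditions unmet.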 The sample as a whole holds a higher share of actives than the screen did.
# Test: GFP drop in mixed WT/humanized-ribosome E. coli culture – GFP/RFP fluorescence, OD600, single point, bacterial rRNA inhibitor project, primary screen (AID 720706)
# Conditions: E. coli WT GFP vs humanized-ribosome RFP mutants, 24 h; GFP signal change (wild-type ribosome): stronger effect = lower value, DMSO median 0, no signal -100; OD600 change: measured here: OD600 growth, DMSO median 0, no signal -100; RFP signal change: measured here: RFP humanized mutant strains, DMSO median 0, no signal -100, concentration not given here
Compound,GFP signal change (wild-type ribosome),OD600 change [%],RFP signal change [%]
O=C(NCCc1ccccc1)c1c[nH]c2ccc(F)cc2c1=O,-31.8% (active),-19.6,-3.4
C=CCOC(=O)N1CCC2CC1c1cc(-c3ccc(OC)cc3)ccc12 (configuration not stated),3.93% (inactive),0.963,-4.99
Cc1cc(C)n2nc(SCC(=O)NC(=O)NCc3ccco3)nc2n1,24.5% (inactive),11.7,-0.644
CC(C)C[C@H](NC(=O)N1CCn2c1nc1ccccc12)C(=O)NC1CC1,0.495% (inactive),2.23,-1.23
CNC[C@H]1OCCCC[C@H](C)Oc2ccc(NC(=O)Nc3ccc(C(F)(F)F)cc3)cc2C(=O)N([C@H](C)CO)C[C@@H]1C,-45.6% (inactive),-74.3,-0.5
Cc1ccc(C)c(NC(=O)NNC(=O)c2ccc3ccccc3c2O)c1,7.08% (inactive),7.28,-0.547
CC=Cc1ccc2n(c1=O)C[C@@H]1[C@@H](CO)[C@H](C(=O)N(C)C)N(CC3CCOCC3)[C@H]21 (mixture of isomers),2.33% (inactive),-5.67,0.865
COC(=O)C1=CN(Cc2ccc(OC)c(OC)c2)C=C(C(=O)OC)C1c1cccs1,-4.13% (inactive),-22.2,6.91
C[C@@H]1CCCCO[C@H](CN(C)S(=O)(=O)c2ccc(Cl)cc2)[C@H](C)CN([C@@H](C)CO)C(=O)c2cc(NS(=O)(=O)c3cn(C)cn3)ccc2O1,-4.15% (inactive),-10.5,3.24
O=C(N/N=C/c1ccccn1)c1cccc(NC(=O)c2ccc(Cl)cc2)c1,-12.4% (inactive),-9.16,-2.65
C=CCNC(=S)N1CCc2[nH]c3ccccc3c2C1,1.71% (inactive),-2.66,1.19
O=C(Nc1ccc(N2CCN(C(=O)c3ccccc3)CC2)c(Cl)c1)c1ncn[nH]1,-24.4% (active),-14.7,0.07
S=c1[nH]nc(-c2cccs2)n1/N=C/c1cn(-c2ccccc2)nc1-c1ccc(Cl)cc1,5.75% (inactive),18.1,0.386
c1ccc(COc2nsnc2N2CCOCC2)cc1,0.165% (inactive),-14.3,-6.39
C[C@H]1CN(C)C(=O)c2cc(N(C)C)ccc2O[C@H]1CN(C)C(=O)OC(C)(C)C,-3.1% (inactive),-2.56,0.88
CCCNC(=O)N1[C@H](CO)[C@@H]2c3ccccc3N(C(=O)C3CC3)C[C@@H]21,6.32% (inactive),5.65,0.0995
COc1ccc(/C=N/NC(=O)C2CC2)c(OC)c1OC,20.9% (inactive),9.1,-1.71
COC(=O)c1c(C)cc(O)c(C)c1O,-0.355% (inactive),5.33,0.38
Cc1cc(C(=O)COC(=O)C2CC2)c(C)n1-c1ccc(F)cc1,-25.1% (active),-8.48,-5.46
Cc1cccc(C)c1NC(=O)CNC(=O)Cc1ccc(Br)cc1,8.56% (inactive),16.5,-1.39
COc1cc(C(=O)NCc2cc3cc(Cl)ccc3n2C)cc(OC)c1OC,4.54% (inactive),12,5.4
Cc1cccc(NC(=O)c2ccc(S(=O)(=O)N(C)c3ccccc3)cc2)n1,-16.8% (active),-25,1.23

Compound,GFP signal change (wild-type ribosome),OD600 change [%],RFP signal change [%]
Cc1cc(C)c2c(-c3ccc(F)cc3)c(C#N)c(=O)n(C)c2n1,2.75% (inactive),5.62,-1.52
CCOC(=O)N1CCN(C(=O)c2cc3c(-c4ccc(Cl)cc4)nn(C)c3s2)CC1,-22.9% (active),-10.6,-5.96
CN(c1ccccc1)S(=O)(=O)c1ccc(C(=O)NCCc2ccccc2)cc1,-12.7% (inactive),-28.7,-1.12
COc1cccc(S(=O)(=O)N2C[C@@H](O)COC[C@H]3O[C@@H](CC(=O)N4CCOCC4)CC[C@@H]32)c1,0.378% (inactive),-0.728,-3.58
COc1ccccc1NC(=S)N1CCN(C(c2ccccc2)c2ccccc2)CC1,5.66% (inactive),0.74,-6.29
CN(C)C(=O)[C@H]1[C@H](CO)[C@H]2Cn3c(ccc(-c4ccc(F)cc4)c3=O)[C@H]2N1C(=O)c1ccccn1,3.15% (inactive),9.51,0.335
CCc1cccc(C)c1N1C(=O)CN(Cc2ccccc2)C1=S,1.91% (inactive),-44.9,-8.39
COc1ccc(S(=O)(=O)Nc2ccc3c(c2)CC(=O)N([C@@H](C)CO)C[C@H](C)[C@@H](CN(C)Cc2ccc(C(=O)O)cc2)O3)cc1,-0.025% (inactive),-7.85,-0.315
O=C(/C=C/c1ccc(Cl)cc1)N1CCN(c2ccccc2[N+](=O)[O-])CC1,-31% (inactive),-42.6,-26.6
COc1cccc(/C=C/C(=O)Nc2ccc3c(c2)OCCO3)c1,-29.5% (active),-2.39,4.27
O=C1Nc2ccccc2NC(c2ccc3c(c2)OCO3)=C1N(Cc1ccc(F)cc1)C(=O)c1ccco1,-28.3% (active),-22.6,8
COc1ccc([C@@H]2C/C=C\C[C@@H](c3ccc4c(c3)OCO4)NC(=O)CCC(=O)N2)c(OC)c1,-4.75% (inactive),-1.11,0.958
COc1ccc(Cn2c(=O)oc3ccccc32)cc1,-5.68% (inactive),1.5,2.85
O=C(NC1CCN(C(=S)Nc2ccc(Cl)cc2)CC1)C1CCCCC1,6.47% (inactive),11.2,0.251
O=C(Nc1ccccc1)N1C[C@H]2[C@@H](c3ccccc31)[C@H](CO)N2Cc1ccc(F)cc1,-4.61% (inactive),-3.58,0.773
C[C@H](CO)N1C[C@H](C)[C@H](CN(C)S(C)(=O)=O)Oc2ncc(C3=CCCC3)cc2C1=O,4.58% (inactive),6.67,-1.55
Nc1ccccc1Sc1ccc(C(F)(F)F)cc1[N+](=O)[O-],-36.7% (active),-4.9,-9.75
O=C(O)c1ccc(NS(=O)(=O)c2cccc3nsnc23)cc1,12.3% (inactive),9.27,0.548
COc1ccc(C(=O)NC(=S)NC2CCCCC2)cc1,-49.8% (inactive),-73.1,-12.9
COc1cccc(Nc2nc(N)c([N+](=O)[O-])c(NCc3ccco3)n2)c1,-45.5% (active),-19.5,-12.3
COc1ccc(-c2cc(C(=O)N3CCN(Cc4ccc5c(c4)OCO5)CC3)on2)cc1OC,-30.2% (active),-22.1,4.69
COc1ccccc1-c1cnc2c(c1)C(=O)N([C@@H](C)CO)C[C@H](C)[C@@H](CN(C)C(C)=O)O2,3.59% (inactive),4.33,-1.79

Compound,GFP signal change (wild-type ribosome),OD600 change [%],RFP signal change [%]
O=C(c1ccc(F)cc1)N1CC(=O)N2[C@H](CO)[C@H](c3ccc(-c4ccccc4F)cc3)[C@@H]2C1,0.409% (inactive),-9.64,3.17
COc1ccc(C(=O)CC(=O)c2ccc(C)cc2)c(O)c1,-49% (inactive),-75.2,-24.9
CCn1c(NC(=O)c2nn(C)cc2Br)nc2ccccc21,-17.8% (active),-7.54,6.47
CN(C)C(=S)Nc1ccc(Br)cc1Cl,-21.3% (active),-3.38,-5.33
CCCNC(=O)C[C@H]1CC[C@H]2[C@@H](COC[C@H](O)CN2C(=O)Nc2c(C)noc2C)O1,-3% (inactive),7.33,-4.75
CO[C@H]1CN(C)C(=O)c2cc(NC(=O)c3cnccn3)ccc2OC[C@H](C)N(C(=O)C2CC2)C[C@H]1C,1% (inactive),-0.758,-0.83
CCc1ccccc1NC(=O)CN(C)C(=O)c1cc(C2CC2)nn1-c1ccccc1,-2.02% (inactive),-16.5,3.78
C[C@@H]1CN([C@H](C)CO)C(=O)c2cc(-c3cncnc3)cnc2O[C@@H]1CN(C)Cc1ccc(Oc2ccccc2)cc1,1.64% (inactive),8.99,0.949
COc1ccc(-c2ccc3c(c2)[C@H]2[C@H](CCN2C(=O)C2CCOCC2)[C@H](CO)N3C)cc1,-4.42% (inactive),-4.78,-1.56
CCCN(C)C[C@H]1OCCCC[C@H](C)Oc2ccc(NS(=O)(=O)c3ccc(C)cc3)cc2C(=O)N([C@@H](C)CO)C[C@H]1C,-0.746% (inactive),-1.7,-0.147
Cc1cc2ccccn2c1C(=O)c1cccc(F)c1,-7.7% (inactive),-19.4,-0.345
Cc1ccc(-n2c(SCC(=O)Nc3ncc(Cl)cc3Cl)nc3ccccc32)cc1,-23.3% (inactive),-16.7,11.6
CCCNC(=O)N1C[C@H]2[C@@H](c3ccccc31)[C@H](CO)N2C(=O)NC(C)C,2.8% (inactive),10.8,1.99
CN1c2ccc(-c3ccccc3)cc2[C@@H]2[C@@H](CCN2C(=O)NC2CCCC2)[C@H]1CO,-26.6% (inactive),-47.4,16.9
COC(=O)[C@@]1(C)[C@H]2C(=O)N(Cc3ccccc3)C(=O)[C@H]2[C@H]2CN=C(SCC3CC3)N21,-47.6% (inactive),-80,-15.4
COc1ccccc1C(=O)Nc1ccc2c(c1)C(=O)N(C)C[C@@H](OC)[C@@H](C)CN(CC1CC1)[C@@H](C)CO2,-1.52% (inactive),-3.13,0.12
COc1ccc(CCNC(=O)Cc2ccc(C)cc2)cc1OC,1.64% (inactive),11.3,-4.01
O=C(Nc1cccc([N+](=O)[O-])c1)N1CCc2ccccc2C1,-21.9% (active),-13.6,-7.36
C[C@H](O)C#Cc1cnc2c(c1)C(=O)N([C@@H](C)CO)C[C@@H](C)[C@@H](CN(C)C(=O)Cc1ccccn1)O2,7.53% (inactive),12.6,-0.505
CCCNC(=O)Nc1ccc2c(c1)C(=O)N(C)C[C@H](OC)[C@H](C)CN(Cc1ccncc1)[C@H](C)CO2,1.74% (inactive),6.36,-1.58
